# Assay results as given in PubChem BioAssay AID2314 (National Center for Advancing Translational Sciences (NCATS), 2010).
# In all, about 300,000 compounds went through this assay and about 37,000 (12%) were called active. This is one part of a sample in which actives are shown more often than they occur. A number with no mark means an inactive call. Cut-off read from the data, not from the text of the source: active = max response mostly above about 13% (no sharp cut-off); inactive = mostly below about 14%.
# Experiment: Cycloheximide Counterscreen for Small Molecule Inhibitors of Shiga Toxin; note: read at 38.3 µM for the half of the compounds with a filed dose; 0% is about no effect
# Details: cell reporter, cycloheximide protein synthesis inhibition counterscreen; stronger effect = higher value
row,Compound,max response
1,O=C(O)c1ccc(NC(=O)c2ccc(COc3ccc(Cl)cc3)o2)cc1,2.26%
2,Cc1ccc(-c2nc3c(cnn3-c3ccccc3)c(=O)o2)cc1,-3.4%
3,Cc1cc(OCc2cc(C(=O)NCc3cc(C(C)C)no3)no2)cc(C)c1Cl,72.4% (active)
4,CCOC(=O)c1ccc(NC(=O)CSc2ncccn2)cc1,26.6% (active)
5,O=C(Nc1cccc(Cl)c1)c1cc(S(=O)(=O)N2CCCCC2)c[nH]1,1.01%
6,CCC(=O)Nc1nc(C)c(C(=O)Nc2cccc(Cl)c2)s1,16.2% (active)
7,CCCNCc1cc(OCC)c(OCC(=O)Nc2ccccc2)cc1Br,-0.891%
8,COc1ccc(CCNC(=O)CCC(=O)NC2CCCCC2)cc1OC,-1.91%
9,COc1ccccc1OCCNc1cc(N2CCOCC2)ccc1[N+](=O)[O-],24.7% (active)
10,Cc1snc(SCc2c(F)cccc2Cl)c1C#N,-2.84%
11,Cc1ccc(S(=O)(=O)C2(S(=O)(=O)c3ccc(C)cc3)CCCC2)cc1,-2.93%
12,Cc1n[nH]c(=O)nc1N/N=C/c1cccs1,25.7% (active)
13,COc1ccc(/C=N/NC(=O)c2ccccc2)cc1OS(=O)(=O)c1ccccc1,17.9% (active)
14,CN(C)S(=O)(=O)c1cccc(NC(=O)Cc2ccsc2)c1,-3.01%
15,NS(=O)(=O)c1ccc(N=Nc2c(O)[nH]c3ccc(Br)cc23)cc1,-3.08%
16,CCCc1c(C(=O)O)cnn1-c1ccc(Cl)cc1,-0.801%
17,COc1cc(Cl)c(C)cc1NC(=O)CSc1nnc(-c2ccco2)n1CC(C)C,-3.52%
18,Cc1cccc(OCC(=O)Nc2ccc(C(=O)O)cc2NC(=O)COc2cccc(C)c2)c1,2.91%
19,N/C(=N\OC(=O)COc1ccc([N+](=O)[O-])cc1)c1ccc(Br)cc1,6.76%
20,COc1ccc(COC(=O)c2ccc(Cl)c(S(=O)(=O)N3CCOCC3)c2)cc1F,6.51%
21,Fc1ccc(Cn2nnnc2C(c2cccs2)N2CCCCCC2)cc1 (configuration not stated),0.541%
22,Cc1ccccc1CSc1nnc(CCCCCNC(=O)OC(C)(C)C)o1,-1.71%
23,COc1ccc(-c2cc(C(=O)n3cnc4ccccc43)c3ccccc3n2)cc1,16.1%
24,CCOC(=O)c1c(NC(=O)c2ccc(S(=O)(=O)N(C)CC3CCCO3)cc2)sc2c1CC(C)(C)NC2(C)C (configuration not stated),-4.44%
25,Cn1c(=O)oc2cc(S(=O)(=O)NCCC(=O)NCc3ccccc3Cl)ccc21,-6.54%
26,O=C(/C(=C/c1cccc(Cl)c1)c1nc2ccccc2[nH]1)c1ccccc1,46.6% (active)
27,Cc1ccc(NC(=S)N(CCCN2CCC(C)CC2)Cc2ccco2)cc1,-1.16%
